High-throughput results: PubChem BioAssay, National Center for Advancing Translational Sciences (NCATS)
Menin MLL FP TR – inhibitors of human menin-MLL interaction, mutant MLL peptide | Potency, µM (titrated, usually from 61.6 µM), most hits filed as inhibitors | 270,000 tested, 0.23% active | Menin + Texas Red MLL mutant peptide, fluorescence polarization | O00255; active = well fitted inhibition curve with a large enough effect in the polarisation, with a control signal flat, not every such curve was filed as active; inconclusive = small, poorly fitted or top-dose-only effect, or effect the other way, or a change in a side signal; inactive = no such curve, though single readings can be large or run the other way; the % refers to the polarisation
MLL CXXC-DNA inh – MLL CXXC-DNA interaction inhibition | Q03164 | MLL-CXXC / FITC-HOXA9 DNA fluorescence polarization | Potency, µM (series often up to 115 µM), actives largely listed as inhibitors | 290,000 tested, 0.037% active | AID 2662; active = well fitted inhibition curve with a large enough effect in the polarisation, with a control signal flat, not every such curve was filed as active; inconclusive = small, poorly fitted or top-dose-only effect, or effect the other way, or a change in a side signal; inactive = no such curve, though single readings can be large or run the other way; the % refers to the polarisation
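Purified MLL-CXXC (added from a 7 uM solution) was preincubated 5 min at ambient with pinned compounds in 50 mM Tris-HCl pH 7.5, 50 mM NaCl, 1 mM DTT, 0.05% BSA. Fluorescein-labeled HOX-A9 DNA (50 nM solution) followed, 30 min, then polarization read.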
MBNL1-CUG inh – inhibitors of human MBNL1 binding to CUG repeat RNA. Q9NR56. TR-FRET MBNL1-His/biotin-(CUG)12 binding, 665/545 ratio. Potency, µM (titrated, usually from 57.5 µM), usual class: inhibitors. 280,000 tested, 0.036% active; active = well fitted inhibition curve with a large enough effect in the signal ratio, with a control signal flat, not every such curve was filed as active; inconclusive = small, poorly fitted or top-dose-only effect, or effect the other way, or a change in a side signal; inactive = no such curve, though single readings can be large or run the other way; the % refers to the signal ratio
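Compound titration spanned 92 nM–58 uM against the MBNL1-His/biotin-(CUG)12 complex. After 60 min at room temperature with 5 nM streptavidin-XL665 and 0.055 ng/ul terbium anti-His, ratiometric 665/545 nm emission (Ex 340 nm) normalized to controls.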
Akt phos inh – inhibitors of Akt phosphorylation. 360,000 tested, 0.32% active. Neuro2A IGF-stimulated pAkt S473 HTRF, 20 min; active compounds read low. AID 651550. activity change, % for hits at 50 µM; in the data active = activity change below about -80%; inconclusive = mostly about -51% to -80%
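Single-point screen (50 µM final compound) in Neuro2A cells stimulated 20 min with 6 nM IGF at 37 deg C. After lysis, Ser473-phosphorylated Akt read by HTRF (ex 330 nm, em 615/665 nm) as the 665/615 ratio.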
S-ASM inh – inhibitors of human secretory acid sphingomyelinase. P17405. placental ASM, HMU-PC fluorogenic substrate, 60 min. Potency, µM (series often up to 57.5 µM), hits mostly inhibitors. 340,000 tested, 0.006% active
Target sequence (P17405 47-631 limits assumed): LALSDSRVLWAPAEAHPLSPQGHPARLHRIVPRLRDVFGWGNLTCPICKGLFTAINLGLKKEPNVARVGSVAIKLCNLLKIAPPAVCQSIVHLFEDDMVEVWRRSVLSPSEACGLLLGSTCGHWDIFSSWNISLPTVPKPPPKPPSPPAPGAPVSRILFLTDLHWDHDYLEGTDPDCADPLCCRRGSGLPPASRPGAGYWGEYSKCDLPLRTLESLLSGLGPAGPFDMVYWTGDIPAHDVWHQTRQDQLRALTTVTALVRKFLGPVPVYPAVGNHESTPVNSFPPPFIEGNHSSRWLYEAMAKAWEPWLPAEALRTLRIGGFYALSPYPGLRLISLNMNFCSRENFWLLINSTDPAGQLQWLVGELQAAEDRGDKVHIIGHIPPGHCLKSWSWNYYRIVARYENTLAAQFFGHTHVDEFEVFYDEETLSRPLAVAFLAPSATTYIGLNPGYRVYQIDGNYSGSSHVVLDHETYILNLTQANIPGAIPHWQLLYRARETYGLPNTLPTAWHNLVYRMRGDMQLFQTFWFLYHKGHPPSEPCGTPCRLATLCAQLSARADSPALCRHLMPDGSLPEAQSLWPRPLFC
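Fluorogenic HMU-PC substrate (9 uM final) is turned over by placental ASM in 60 min at 37 C after a 10 min compound preincubation. Reaction ended by alkaline stop (pH 10), with fluorescence read at 386/447 nm.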
Menin-MLL FL inh – inhibitors of human menin-MLL interaction, wild-type MLL peptide; Fluorescence polarization, fluorescein-MLL peptide displacement from menin; FP activity change, % at 61.4 µM; 290,000 tested, under 10 active; active = well fitted curve in the direction sought with a large enough effect in the polarisation, not every such curve was filed as active; inconclusive = small, poorly fitted or top-dose-only effect, or effect the other way, or a change in a side signal; inactive = no such curve, though single readings can be large or run the other way; the % refers to the polarisation
MLL CXXC FP-Fl – MLL CXXC-DNA interaction inhibition, fluorescein FP. shares compounds with MLL CXXC-DNA inh. MLL CXXC-DNA binding, fluorescein FP. Potency, µM (highest dose often 345 µM), most hits filed as inhibitors. 200 tested, 70% active. AID 624160; note: nearly all actives have a fitted effect of over 80% in size
MLL CXXC TxRed – disrupts human MLL CXXC domain binding to DNA, Texas Red; shares compounds with MLL CXXC-DNA inh; MLL CXXC-DNA binding, Texas Red fluorescence polarization; Potency, µM (highest dose often 345 µM), actives largely listed as inhibitors; 200 tested, 40% active; AID 624161; note: nearly all actives have a fitted effect of over 75% in size
MLL CXXC HTRF – inhibitors of human MLL CXXC domain-DNA interaction, HTRF format; Potency, µM (series often up to 172 µM), actives largely listed as inhibitors; shares compounds with MLL CXXC-DNA inh; MLL CXXC-DNA binding, HTRF, biochemical; 210 tested, 30% active; note: nearly all actives have a fitted effect of over 80% in size
MBNL1 TRFRET – confirmation of inhibitors of human MBNL1-poly(CUG) RNA binding | shares compounds with MBNL1-CUG inh | TR-FRET MBNL1-His / biotin-(CUG)12 binding, 60 min | Potency, µM (doses to about 57.6 µM), most hits filed as inhibitors | 140 tested, 50% active
MBNL1-CUG Alpha – blocks MBNL1 binding to (CUG)12 RNA in AlphaScreen; AlphaScreen MBNL1-His / biotin-(CUG)12 binding; 140 tested, 30% active; Potency, µM (titrated, usually from 57.7 µM), actives largely listed as inhibitors; shares compounds with MBNL1-CUG inh; AID 493205
Numbers stand for hits. Only some compounds are listed: those with a hit (about 0.45% of all), similar ones and a draw of the others. Unless noted, calls come from the whole dose curve; as a rule, active = well fitted curve in the direction sought with a large enough effect; inconclusive = small, poorly fitted or top-dose-only effect, or another doubt; inactive = no such curve, though single readings can be large; an effect the other way counts as inactive or inconclusive.

How did F/C(COc1ccc2c(c1)[nH]c1ccccc12)=C1/CN2CCC1CC2 do in these assays?
Menin MLL FP TR: inactive; MLL CXXC-DNA inh: inactive; Menin-MLL FL inh: inactive

Results for O=C1NC(=S)NC(=O)C12C(c1ccc(F)cc1)NC(=S)NC2c1ccc(F)cc1 (stereo not given) ?
MLL CXXC-DNA inh: inconclusive; MBNL1-CUG inh: inactive; Akt phos inh: -118%; S-ASM inh: inactive; Menin-MLL FL inh: inactive; MLL CXXC FP-Fl: inconclusive; MLL CXXC TxRed: inactive; MLL CXXC HTRF: inactive

Results for OC1/C(=C/c2ccccc2F)N2CCC1CC2 (stereo not given) ?
Menin MLL FP TR: inactive; MLL CXXC-DNA inh: inactive; MBNL1-CUG inh: inactive; Akt phos inh: inactive; S-ASM inh: inactive; Menin-MLL FL inh: inactive

Results for O=P(O)(O)C(Cl)(Cl)P(=O)(O)O ?
Menin MLL FP TR: inactive; MLL CXXC-DNA inh: 35µM; Menin-MLL FL inh: inactive; MLL CXXC FP-Fl: inconclusive; MLL CXXC TxRed: inconclusive; MLL CXXC HTRF: 24µM

How did Cc1ccc(Cn2cc(C=O)c(-c3ccc(F)cc3)n2)cc1 do in these assays?
Menin MLL FP TR: inactive; MLL CXXC-DNA inh: inactive; MBNL1-CUG inh: inactive; Akt phos inh: inactive; S-ASM inh: inactive; Menin-MLL FL inh: inactive

Results for O=C(O)Cn1cc(/C=C2\C(=O)NC(=O)N(Cc3ccco3)C2=O)c2ccccc21 ?
Menin MLL FP TR: inconclusive; MLL CXXC-DNA inh: inconclusive; MBNL1-CUG inh: inactive; Akt phos inh: inactive; S-ASM inh: inactive; Menin-MLL FL inh: inconclusive; MLL CXXC FP-Fl: 7.1µM; MLL CXXC TxRed: inactive; MLL CXXC HTRF: 49µM

Results for Cc1c(-c2cccc(Cl)c2)nc2ccccc2c1C(=O)N1CCC2(CC1)OCCO2 ?
Menin MLL FP TR: inactive; MLL CXXC-DNA inh: inactive; MBNL1-CUG inh: inactive; Akt phos inh: inactive; S-ASM inh: inactive; Menin-MLL FL inh: inactive

What do the screens show for `O=P(O)(O)CCCl`?
Menin MLL FP TR: inactive; Menin-MLL FL inh: inactive

What do the screens show for `CC(O)C(C)OC(=O)[C@@H]1C[C@@H]2c3cccc4c3c(cn4C(C)C)C[C@H]2N(C)C1` (stereo not given in full)?
Menin MLL FP TR: inconclusive; MLL CXXC-DNA inh: inconclusive; Menin-MLL FL inh: inactive; MBNL1 TRFRET: inconclusive; MBNL1-CUG Alpha: inactive

What do the screens show for `CCN1C(=O)NC(=O)/C(=C\c2cn(CC(=O)O)c3ccccc23)C1=O`?
Menin MLL FP TR: inactive; MLL CXXC-DNA inh: inconclusive; MBNL1-CUG inh: inactive; Menin-MLL FL inh: inactive

How did Cc1ccc(N2C(=O)NC(=O)/C(=C\c3cn(CC(=O)O)c4ccccc34)C2=O)cc1 do in these assays?
Menin MLL FP TR: inactive; MLL CXXC-DNA inh: inconclusive; MBNL1-CUG inh: inactive; Akt phos inh: inactive; S-ASM inh: inactive; Menin-MLL FL inh: inactive; MLL CXXC FP-Fl: 14µM; MLL CXXC TxRed: 71µM; MLL CXXC HTRF: inactive

What do the screens show for `N.N.N.N.N.N.N.N.N.N.N.N.N.N.O.O.[Cl-].[Cl-].[Cl-].[Cl-].[Cl-].[Cl-].[Ru].[Ru].[Ru]`?
Menin MLL FP TR: 25µM; MLL CXXC-DNA inh: inconclusive; Menin-MLL FL inh: inconclusive; MBNL1 TRFRET: inconclusive; MBNL1-CUG Alpha: 0.18µM

Results for Nc1c(C(=O)NCCN2CCOCC2)c2nc3ccccc3nc2n1Cc1ccco1 ?
Menin MLL FP TR: inactive; MLL CXXC-DNA inh: inactive; MBNL1-CUG inh: inconclusive; Akt phos inh: inactive; S-ASM inh: inactive; Menin-MLL FL inh: inconclusive
